HIV TAR-Tat – HIV-1 TAR-Tat binding disruption | actives 0.6% (n = 100,000) | HIV-1 TAR RNA, Tat peptide displacement FRET; stronger effect = higher value | z-score (no concentration beside the values); active = z-score of 3 or more in at least 2 runs
CDC25B CDK2 inh – human CDC25B-CDK2/CyclinA binding inhibition. P30305+P24941. HTRF CDC25B-CDK2/CyclinA binding, anti-His/anti-Flag; stronger effect = higher value. z-score (concentration not given with the values). actives 0.72% (n = 94,000). AID 1259370; in the data active = z-score above about 3.2
Of the large screens only hits and unclear results are named; the others gave an inactive call. Shown are actives, neighbours in structure and some others; about 0.9% of the full set was active somewhere.

COc1ccc(N2CSC3=C(C#N)C(c4ccc(Br)cc4)CC(=O)N3C2)c(OC)c1 (centres undefined)	none
O=C(CSCc1cc(=O)c2ccccc2[nH]1)Nc1ccc(Cl)cc1	none (no result: CDC25B CDK2 inh)
O=c1c(O[C@@H]2O[C@H](CO)[C@@H](O)[C@H](O)[C@H]2O)c(-c2ccc(O)c(O)c2)oc2cc(O)cc(O)c12	HIV TAR-Tat 28.1 (no result: CDC25B CDK2 inh)
O=C(Nc1cccc(Cl)c1)N1CCN(c2nc3cc(F)ccc3n3cccc23)CC1	none (no result: CDC25B CDK2 inh)
CCOC(=O)c1cc(C)nc2c1c(=O)n(Cc1nc(-c3ccc(C(C)C)cc3)oc1C)c(=O)n2C	none (no result: CDC25B CDK2 inh)
COc1ccc(Nc2nc3c4ccccc4n(C(C)=O)c3s2)cn1	CDC25B CDK2 inh 14
Cc1[nH]n2c(=O)cc(CSc3nnnn3-c3ccccc3)nc2c1-c1ccc(Cl)cc1	HIV TAR-Tat 24
Fc1ccc(N2COc3cc4c(cc3C2)OCO4)cc1Cl	CDC25B CDK2 inh 8.6 (no result: HIV TAR-Tat)
Brc1ccc(CNc2n[nH]c(-c3ccco3)n2)cc1	none
O=C(CSc1nnc(-c2ccncc2)o1)NCCC1=CCCCC1	none
O=c1c(O)cc([C@H]2Oc3cc(O)cc(O)c3C[C@H]2O)cc2c([C@H]3Oc4cc(O)cc(O)c4C[C@H]3O)cc(O)c(O)c12	HIV TAR-Tat 18 (no result: CDC25B CDK2 inh)
COc1cccc2c1Oc1nc(-c3cc(Br)ccc3O)[nH]c(=O)c1C2	HIV TAR-Tat 18
COc1ccc(N2COc3cc4c(cc3C2)OCO4)cc1	none (no result: HIV TAR-Tat)
Cc1cccc2c3c(ccc12)C1=C(C(=O)C3=O)[C@@H](C)CO1	HIV TAR-Tat 17 (no result: CDC25B CDK2 inh)
c1ccc(-c2nn3c(C4COc5ccccc5O4)nnc3s2)nc1 (centres undefined)	none
CCN1CCN(S(=O)(=O)c2ccc3c(c2)N(CC(=O)OC)C(=O)CS3)CC1	none (no result: CDC25B CDK2 inh)
Cc1cc(C)nc(SCCS(=O)(=O)Cc2ccc(Cl)cc2)n1	none (no result: HIV TAR-Tat)
Cc1ccc(C(=O)Nc2ccc(S(=O)(=O)Nc3onc(C)c3C)cc2)o1	none (no result: HIV TAR-Tat)
COc1ccc(N2CSC3=C(C#N)C(c4ccccc4)CC(=O)N3C2)c(OC)c1 (centres undefined)	CDC25B CDK2 inh 4.3
O=S(=O)(NCc1ccc(-c2csnn2)cc1)c1cc(C(F)(F)F)cc(C(F)(F)F)c1	none (no result: HIV TAR-Tat)
N#CC1=C2SCN(c3cccc(Cl)c3)CN2C(=O)CC1c1cccc(F)c1 (centres undefined)	CDC25B CDK2 inh 8.4
Cn1nc(C(=O)NCc2cccs2)c2c1-c1ccccc1OC2	none
N#Cc1ccc(-c2cc(C(=O)O)c3c(ccc4ccccc43)n2)cc1	CDC25B CDK2 inh 12 (no result: HIV TAR-Tat)
Cc1noc(NS(=O)(=O)c2ccc(NC(=O)c3nn(-c4ccccc4)ccc3=O)cc2)c1C	HIV TAR-Tat 16
COc1cccc(C[C@H]2NC[C@H](O)[C@H]2OC(C)=O)c1	HIV TAR-Tat 3.82 (no result: CDC25B CDK2 inh)
Nc1ccc(-c2nc3ccc(N)cc3[nH]2)cc1	none (no result: HIV TAR-Tat)
N#Cc1nc2c(C#N)c(N)n(Cc3ccco3)c2nc1C#N	none (no result: HIV TAR-Tat)
O=C(O[C@@H]1Cc2c(O)cc(O)cc2O[C@@H]1c1ccc(O)c(O)c1)c1cc(O)c(O)c(O)c1	HIV TAR-Tat 29 (no result: CDC25B CDK2 inh)
O=C(Nc1nn2c(-c3ccco3)nnc2s1)c1ccc(F)cc1	none
O=C(O)c1cc(-c2ccccc2F)nc2n[nH]c(-c3ccc(F)cc3)c12	none (no result: CDC25B CDK2 inh)
Clc1ccc(C2Oc3ccccc3C3=C2C(c2cccs2)n2ncnc2N3)cc1 (centres undefined)	none (no result: HIV TAR-Tat)
O=c1cc(CSc2ccc(Cl)cc2)[nH]n1-c1ccccc1	none
Cc1cccc(Nc2nc3ccc(Cl)cc3n3cnnc23)c1	none
Cc1cccc(N2CCN(c3cc(C(=O)O)c4cc(N)ccc4n3)CC2C)c1 (centres undefined)	HIV TAR-Tat 6.5 (no result: CDC25B CDK2 inh)
N#CC1=C2SCN(Cc3ccccc3)CN2C(=O)CC1c1cccc(F)c1 (centres undefined)	CDC25B CDK2 inh 4.9
Cc1ccc(-n2nc(C)c3c(C(F)(F)F)cc(C)nc32)cc1	none
CCc1nnc2sc(-c3ccccn3)nn12	none
Cc1ccc(N=C2NC(=O)/C(=C/c3ccc(O)c(Br)c3)S2)cc1Cl	CDC25B CDK2 inh 8.77 (no result: HIV TAR-Tat)
COCCOC(=O)c1c(C)oc2ccc(OC(=O)c3ccc(OC)cc3)cc12	none
O=C1c2c(O)cc(O)cc2OC(c2ccc(O)c(O)c2)C1O (centres undefined)	none (no result: HIV TAR-Tat)
COc1ccc(-c2oc3cc(O[C@H]4O[C@H](CO)[C@@H](O)[C@H](O)[C@H]4O)c(OC)c(O)c3c(=O)c2OC)cc1O	none (no result: CDC25B CDK2 inh)
O=C1NC(=S)N/C1=C/c1ccc(-c2cc(C(=O)O)ccc2Cl)o1	CDC25B CDK2 inh 3.6 (no result: HIV TAR-Tat)
O=C(NCC1CCCO1)c1cccc(N2C(=O)CCS2(=O)=O)c1 (centres undefined)	none
COc1cccc(Oc2ncnc3c2oc2ccccc23)c1	none (no result: CDC25B CDK2 inh)
COC(=O)c1c(NC(=O)c2ccccc2C(=O)O)sc2c1CCC2	none
c1ccc(Nc2nc3c(s2)CCCC3)cc1	none (no result: HIV TAR-Tat)
CN(C)c1ccc(C2CC(=O)NC(NC(=O)c3ccc(Br)cc3)=N2)cc1 (centres undefined)	none
Cc1ccc(N2CSC3=C(C#N)C(c4cccc(F)c4)CC(=O)N3C2)cc1 (centres undefined)	CDC25B CDK2 inh 4.7
O=c1[nH]c2ccc(NCc3ccc(-c4ccc(F)cc4)o3)cc2[nH]1	CDC25B CDK2 inh 5.3
Cc1ccc(S(=O)(=O)Nc2cc(S(=O)(=O)c3ccc(C)cc3)c(O)c3cccnc23)cc1	none
Oc1ccc(CN2CCCCC2)c2cccnc12	CDC25B CDK2 inh 14
Fc1ccccc1CN1C2=NCCN2c2ccccc21	none
CSc1nc2c(c(Nc3ccc(O)c(C(=O)O)c3)n1)CCC2	HIV TAR-Tat 18
Cc1ccc(/C=c2/sc3n(c2=O)C(N)=C(C#N)C(c2ccc(C)o2)C=3C#N)o1 (centres undefined)	CDC25B CDK2 inh 6.6 (no result: HIV TAR-Tat)
O=C(O)CN(CCN(CC(=O)O)Cc1ccccc1O)Cc1ccccc1O	none (no result: CDC25B CDK2 inh)
O=C1c2cc(O)cc(O)c2OC[C@@H]1c1ccc(O)c(O)c1	HIV TAR-Tat 23 (no result: CDC25B CDK2 inh)
COc1ccc(C2C(C#N)=C(N)OC3=C2C(=O)CCC3)c(OC)c1 (centres undefined)	none (no result: HIV TAR-Tat)
CC(CCc1ccccc1)N1C(=S)NC2C=C(Cl)C=CC21 (centres undefined)	CDC25B CDK2 inh 3.62 (no result: HIV TAR-Tat)
COc1ccc(/C(O)=C2\C(=O)C(=O)N(CCCn3ccnc3)C2c2ccc(C(C)C)cc2)cc1 (centres undefined)	none
C=C(C)/C=C1/C=CC(=O)C(C)=C1	HIV TAR-Tat 4.5 (no result: CDC25B CDK2 inh)
O=c1cc(CSc2nnc(-c3cccs3)o2)nc2sc(C3CCCCC3)nn12	none
CCOC(=O)CC(=O)CSc1nc(C)c2ccc(C)cc2n1	none
COc1ccc(Nc2cc(N3CCC(=O)CC3)c3noc4c3c2C(=O)c2ccccc2-4)cc1	none
Cc1ccc2c(c1)C(O)(CC(=O)c1cccc(Br)c1)C(=O)N2 (centres undefined)	none (no result: HIV TAR-Tat)
O=C1c2ccccc2-c2onc3c(N4CCOCC4)cc(Nc4ccccc4)c1c23	none
CCC[C@@H]1C(=O)OC[C@@H]1Cc1cncn1C	none (no result: HIV TAR-Tat)
O=C(Nc1cccc2cccnc12)c1ccco1	CDC25B CDK2 inh 5.61
COc1cccc(CC2C(=O)Nc3ccccc32)c1 (centres undefined)	none
Cc1cc(Nc2cc(C(=O)O)ccc2C)nc(C)n1	none
COC(=O)c1cc2sccc2n1CC(=O)N(C)c1ccccc1	none
O=C(CSc1ccc(-c2cccs2)nn1)c1ccc(Cl)cc1	none (no result: CDC25B CDK2 inh)
COc1cc(OC)c(NS(=O)(=O)c2cc3[nH]c4c(c3cc2C)C(=O)CC(C)(C)C4)cc1Cl	none (no result: CDC25B CDK2 inh)
O=c1c(O[C@@H]2O[C@H](CO)[C@H](O)[C@H](O)[C@H]2O)c(-c2ccc(O)c(O)c2)oc2cc(O)cc(O)c12	HIV TAR-Tat 27.2 (no result: CDC25B CDK2 inh)
Cc1occc1-c1nnc2sc(-c3ccc(-c4cccc(Cl)c4)o3)nn12	none
O=CC(C=Nc1ccc(Cl)cn1)[N+](=O)[O-] (centres undefined)	CDC25B CDK2 inh 4.3 (no result: HIV TAR-Tat)
Cc1ccc(-c2ccccc2)n1-c1cccc2cccnc12	none
O=C(Nc1ccccc1)Nc1ccccc1N1CCOCC1	none (no result: HIV TAR-Tat)
